Reference: PubChem BioAssay (EPA / NIEHS)
Records with an inconclusive call do not appear. The source made the active and inactive calls. The calls were made as follows, unless noted: active = hit-call score of the fitted dose curve at least 0.9, where 1 is the maximum; inactive = score below 0.9.

Assays:
[1] = molecular target: Paired box protein Pax-6 (Homo sapiens) (UniProt P26367); assay: ATG_Pax6_CIS: Attagene CIS-FACTORIAL HepG2 Assay for human Paired Box 6 (PAX6) (AID 2282956); conditions: HepG2 CIS-FACTORIAL PAX6 reporter transcription, RNA readout; actives raise or lower the signal
Procedure, shortened: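 HepG2 cells transiently transfected with cis-promoter-driven multiplexed reporter units sensing endogenous transcription factor activity; 24 h chemical exposure. Reporter mRNA quantified by RT-PCR, 6-FAM labelling, HpaI digestion and capillary electrophoresis; bidirectional fit versus DMSO baseline.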

[2] = ATG_PXRE_CIS: Attagene CIS-FACTORIAL HepG2 Assay for human Pregnane X Receptor Element (PXRE) (AID 2282957); conditions: HepG2 Attagene CIS-FACTORIAL PXRE reporter, mRNA; actives raise or lower the signal
Procedure, shortened: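 Cells: HepG2, transiently transfected reporter units under cis promoter control. Exposure: 24 h. Detection: reporter mRNA via RT-PCR/CE fluorescence; bidirectional fitting, DMSO-referenced.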

[3] = ATG_PPRE_CIS: Attagene CIS-FACTORIAL HepG2 Assay for human Peroxisome Proliferator-activated Response Element (PPRE) (AID 2282958); conditions: HepG2 PPRE cis-element reporter, Attagene transcription factor profiling; actives raise or lower the signal
Procedure, shortened: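 In this cell-based multiplex, a PPRE cis element drives a reporter sequence in transiently transfected HepG2 cells. Following 24 h treatment, labeled cDNA amplicons are sized and quantified by capillary electrophoresis, with DMSO defining baseline.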

[4] = ATG_RORE_CIS: Attagene CIS-FACTORIAL HepG2 Assay for human RAR-related Orphan Receptor Element (RORE) (AID 2282959); conditions: HepG2 Attagene cis-factorial RORE reporter, mRNA; actives raise or lower the signal
Procedure, shortened: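 Endogenous factor activity at a cis response element is read as reporter transcript levels in HepG2 cells, 24 h post-dose. Transcripts are quantified by RT-PCR with capillary electrophoresis, and data fitted in both directions against DMSO.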

[5] = ATG_Sox_CIS: Attagene CIS-FACTORIAL HepG2 Assay for human SRY-box transcription factor (SOX) (AID 2282960); conditions: HepG2 Attagene cis-factorial SOX reporter, mRNA; actives raise or lower the signal
Procedure, shortened: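 Measures mRNA induction of a SOX1-associated reporter in HepG2 after 24 h dosing. Fluorescently labelled RT-PCR fragments are separated by capillary electrophoresis, and gain or loss relative to DMSO control is fitted.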

[6] = molecular target: Transcription factor Sp1 (Homo sapiens) (UniProt P08047); assay: ATG_Sp1_CIS: Attagene CIS-FACTORIAL HepG2 Assay for human Specificity Protein 1 (Sp1) (AID 2282961); conditions: HepG2 Sp1 cis-reporter transcription, actives raise or lower the signal
Procedure, shortened: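 Cells: HepG2, transiently transfected with cis-regulated multiplexed reporters. Exposure: 24 h. Detection: reporter transcripts amplified, fluorescently labeled, restriction-digested and sized by capillary electrophoresis. Analysis: bidirectional fit relative to DMSO.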

[7] = molecular target: Signal transducer and activator of transcription 3 (Homo sapiens) (UniProt P40763); assay: ATG_STAT3_CIS: Attagene CIS-FACTORIAL HepG2 Assay for human Signal Transducer and Activator of Transcription 3 (STAT3) (AID 2282963); conditions: HepG2, Attagene cis-factorial STAT3 reporter transcription; actives raise or lower the signal
Procedure, shortened: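 HepG2 cells transiently transfected with multiple cis-element-driven reporter units report endogenous transcription factor activity. After 24 h compound exposure, reporter mRNA is measured by RT-PCR, 6-FAM labelling, HpaI digestion and capillary electrophoresis. Fitted bidirectionally versus DMSO.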

[8] = ATG_TA_CIS: Attagene CIS-FACTORIAL HepG2 Assay for human TA Basal Promoter (AID 2282964); conditions: HepG2 Attagene CIS-factorial TA basal promoter reporter; actives raise or lower the signal
Procedure, shortened: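 Cis-factorial format in HepG2: reporters report endogenous factors, not chimeric Gal4 fusions. After 24 h treatment, reporter transcripts were measured by RT-PCR-capillary electrophoresis fluorescence, analysed bidirectionally versus DMSO.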

[9] = ATG_TCF_b_cat_CIS: Attagene CIS-FACTORIAL HepG2 Assay for human T-Cell-Factor with beta-catenin (TCF/b-cat) (AID 2282965); conditions: HepG2 TCF/beta-catenin cis-reporter transcription, actives raise or lower the signal
Procedure, shortened: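 HepG2 cells transiently transfected with cis-promoter-driven multiplexed reporter units; reporter mRNA measured 24 h after dosing by RT-PCR, FAM labelling, HpaI digestion and capillary electrophoresis. Bidirectional fitting relative to DMSO baseline.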

[10] = ATG_TAL_CIS: Attagene CIS-FACTORIAL HepG2 Assay for human TAL Basal Promoter (AID 2282966); conditions: HepG2 Attagene cis-factorial TAL promoter reporter; actives raise or lower the signal;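 also: background control endpoint measuring basal TAL promoter reporter mRNA not a specific factor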
Procedure, shortened: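 RT-PCR plus capillary electrophoresis quantifies reporter mRNA induction in transiently transfected HepG2 cells after 24 h chemical treatment. DMSO serves as negative control and baseline for bidirectional fitting.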

[11] = ATG_TGFb_CIS: Attagene CIS-FACTORIAL HepG2 Assay for human Transforming Growth Factor (TGF) (AID 2282967); conditions: HepG2 Attagene CIS TGFb reporter, mRNA transcription; actives raise or lower the signal
Procedure, shortened: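 Multiplexed cis-reporter HepG2 system, 24 h treatment; mRNA induction read by fluorescence after RT-PCR and CE; DMSO negative control, bidirectional curve fitting.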

[12] = ATG_VDRE_CIS: Attagene CIS-FACTORIAL HepG2 Assay for human Vitamin D Receptor Element (VDRE) (AID 2282968); conditions: HepG2 VDRE cis-reporter transcription, actives raise or lower the signal
Procedure, shortened: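 Transiently transfected HepG2 cells carrying cis-regulated reporter transcription units were exposed for 24 h. Reporter mRNA was measured by RT-PCR with fluorescent labelling and capillary electrophoresis, and fitted in both directions against DMSO.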

[13] = molecular target: Nuclear receptor subfamily 1 group I member 3 (Homo sapiens) (UniProt Q14994); assay: ATG_CAR_TRANS: Attagene TRANS-FACTORIAL HepG2 Assay for human Constitutive Androstane Receptor (CAR) (AID 2282969; active = hit-call score of the fitted dose curve at least 0.9, where 1 is the maximum;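 also: activators raise reporter mRNA above DMSO so AC50 marks induction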); conditions: HepG2 Attagene TRANS-FACTORIAL CAR reporter
Procedure, shortened: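 HepG2 cells transiently transfected with GAL4-UAS reporter units; TRANS format reads activity of exogenous chimeric NR-Gal4 protein. After 24 h dosing, reporter mRNA quantified by RT-PCR, 6-FAM labelling and capillary electrophoresis; gain of signal fitted against DMSO.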

[14] = molecular target: X-box-binding protein 1 (Homo sapiens) (UniProt P17861); assay: ATG_Xbp1_CIS: Attagene CIS-FACTORIAL HepG2 Assay for human X-box Binding Protein 1 (XBP1) (AID 2282972); conditions: HepG2 XBP1 cis-element reporter, Attagene multiplex; actives raise or lower the signal
Procedure, shortened: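 HepG2 cells transiently transfected with multiple cis-element reporter units report endogenous TF activity; 24 h exposure, then reporter mRNA measured by RT-PCR, 6-FAM labelling, HpaI digestion and capillary electrophoresis. Bidirectional fitting versus DMSO.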

[15] = ATG_M_19_TRANS: Attagene TRANS-FACTORIAL HepG2 Assay for M19 Transcription Factor (Internal Marker) (AID 2282974; active = hit-call score of the fitted dose curve at least 0.9, where 1 is the maximum); conditions: HepG2 Attagene TRANS-FACTORIAL M19 internal marker reporter
Procedure, shortened: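 Reporter mRNA induction was measured in transfected HepG2 cells 24 h after dosing. Endpoint fitted upward relative to DMSO and serves as a background control within the multiplexed TRANS panel.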

[16] = ATG_GAL4_TRANS: Attagene TRANS-FACTORIAL HepG2 Assay for GAL4 (Internal Marker) (AID 2282976; active = hit-call score of the fitted dose curve at least 0.9, where 1 is the maximum); conditions: HepG2 Attagene TRANS GAL4 internal marker reporter
Procedure, shortened: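 In transfected human HepG2 liver cells dosed 24 h, GAL4 reporter mRNA serves as a baseline marker. Detection by RT-PCR with fluorescent capillary electrophoresis, activity fitted upward relative to DMSO.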

[17] = ATG_SREBP_CIS: Attagene CIS-FACTORIAL HepG2 Assay for human Sterol Regulatory Element Binding (SREBP) (AID 2282962); conditions: HepG2 Attagene cis-factorial SREBP reporter, mRNA; actives raise or lower the signal
Procedure, shortened: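 HepG2 cells transiently transfected with multiplexed cis-promoter reporter units sensing endogenous transcription factors; reporter mRNA measured 24 h after dosing by RT-PCR, 6-FAM labeling, HpaI digestion and capillary electrophoresis. Bidirectional fit versus DMSO.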

Sequence of Paired box protein Pax-6 (Homo sapiens) (P26367 whole entry, looked up): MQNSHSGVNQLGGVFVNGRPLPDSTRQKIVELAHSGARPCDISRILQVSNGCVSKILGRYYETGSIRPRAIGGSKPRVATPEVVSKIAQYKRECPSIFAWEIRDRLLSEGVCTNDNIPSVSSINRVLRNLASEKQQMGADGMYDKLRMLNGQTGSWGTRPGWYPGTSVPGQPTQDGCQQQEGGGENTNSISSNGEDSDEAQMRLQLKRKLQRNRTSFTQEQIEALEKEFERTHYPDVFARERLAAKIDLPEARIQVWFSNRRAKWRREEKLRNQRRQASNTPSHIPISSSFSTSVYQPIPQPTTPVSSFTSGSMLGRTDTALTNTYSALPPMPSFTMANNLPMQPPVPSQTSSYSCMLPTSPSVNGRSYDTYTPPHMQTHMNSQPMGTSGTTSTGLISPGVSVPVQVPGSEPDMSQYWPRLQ
Sequence of Signal transducer and activator of transcription 3 (Homo sapiens) (P40763 whole entry, looked up): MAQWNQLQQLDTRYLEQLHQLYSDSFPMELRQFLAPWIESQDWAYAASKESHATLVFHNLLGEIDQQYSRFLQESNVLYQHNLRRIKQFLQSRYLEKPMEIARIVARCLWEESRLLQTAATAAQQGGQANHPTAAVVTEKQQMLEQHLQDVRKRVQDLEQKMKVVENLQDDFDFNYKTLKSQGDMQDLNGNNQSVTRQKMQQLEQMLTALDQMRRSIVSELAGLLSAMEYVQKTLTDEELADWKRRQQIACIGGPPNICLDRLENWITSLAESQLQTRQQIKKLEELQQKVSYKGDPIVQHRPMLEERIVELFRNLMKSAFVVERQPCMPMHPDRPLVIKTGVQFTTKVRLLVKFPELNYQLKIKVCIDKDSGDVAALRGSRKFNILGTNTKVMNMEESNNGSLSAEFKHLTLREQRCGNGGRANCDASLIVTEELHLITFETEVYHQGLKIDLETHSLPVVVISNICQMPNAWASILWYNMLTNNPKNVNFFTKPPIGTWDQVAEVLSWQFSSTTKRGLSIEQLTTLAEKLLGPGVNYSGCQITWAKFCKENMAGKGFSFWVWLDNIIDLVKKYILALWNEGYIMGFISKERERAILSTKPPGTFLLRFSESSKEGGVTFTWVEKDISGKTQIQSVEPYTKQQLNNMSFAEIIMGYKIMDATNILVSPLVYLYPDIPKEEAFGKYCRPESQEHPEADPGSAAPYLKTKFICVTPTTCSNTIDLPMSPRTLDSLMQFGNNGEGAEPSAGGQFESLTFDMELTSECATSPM
Sequence of X-box-binding protein 1 (Homo sapiens) (P17861 whole entry, looked up): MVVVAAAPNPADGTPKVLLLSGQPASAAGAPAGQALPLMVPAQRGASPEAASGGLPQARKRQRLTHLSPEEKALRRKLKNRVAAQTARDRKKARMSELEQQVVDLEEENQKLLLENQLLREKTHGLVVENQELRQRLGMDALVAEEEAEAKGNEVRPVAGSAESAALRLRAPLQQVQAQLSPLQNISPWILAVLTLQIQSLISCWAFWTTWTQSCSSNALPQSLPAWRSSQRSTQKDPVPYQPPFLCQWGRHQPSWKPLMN
Sequence of Transcription factor Sp1 (Homo sapiens) (P08047 whole entry, looked up): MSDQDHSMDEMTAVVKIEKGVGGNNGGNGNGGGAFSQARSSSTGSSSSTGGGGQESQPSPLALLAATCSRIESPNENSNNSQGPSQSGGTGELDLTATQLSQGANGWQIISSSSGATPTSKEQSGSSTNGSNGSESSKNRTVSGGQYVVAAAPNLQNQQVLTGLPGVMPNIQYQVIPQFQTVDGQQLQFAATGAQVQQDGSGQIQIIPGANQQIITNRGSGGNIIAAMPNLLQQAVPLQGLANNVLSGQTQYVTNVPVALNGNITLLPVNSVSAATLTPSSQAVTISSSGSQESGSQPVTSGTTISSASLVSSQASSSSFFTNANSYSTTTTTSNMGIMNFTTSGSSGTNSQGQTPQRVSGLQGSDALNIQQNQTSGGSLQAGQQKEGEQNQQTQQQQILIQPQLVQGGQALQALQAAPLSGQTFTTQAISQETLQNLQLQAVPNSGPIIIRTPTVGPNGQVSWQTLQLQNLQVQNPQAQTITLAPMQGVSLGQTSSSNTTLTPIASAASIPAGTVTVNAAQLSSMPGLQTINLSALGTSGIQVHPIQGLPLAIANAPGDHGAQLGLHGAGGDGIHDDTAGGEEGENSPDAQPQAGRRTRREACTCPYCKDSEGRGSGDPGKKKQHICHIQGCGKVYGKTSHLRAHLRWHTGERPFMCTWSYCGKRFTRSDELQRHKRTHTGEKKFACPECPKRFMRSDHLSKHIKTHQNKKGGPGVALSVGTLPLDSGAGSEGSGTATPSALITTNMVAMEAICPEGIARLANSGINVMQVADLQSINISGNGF
Sequence of Nuclear receptor subfamily 1 group I member 3 (Homo sapiens) (Q14994 whole entry, looked up, the tested form may be a part): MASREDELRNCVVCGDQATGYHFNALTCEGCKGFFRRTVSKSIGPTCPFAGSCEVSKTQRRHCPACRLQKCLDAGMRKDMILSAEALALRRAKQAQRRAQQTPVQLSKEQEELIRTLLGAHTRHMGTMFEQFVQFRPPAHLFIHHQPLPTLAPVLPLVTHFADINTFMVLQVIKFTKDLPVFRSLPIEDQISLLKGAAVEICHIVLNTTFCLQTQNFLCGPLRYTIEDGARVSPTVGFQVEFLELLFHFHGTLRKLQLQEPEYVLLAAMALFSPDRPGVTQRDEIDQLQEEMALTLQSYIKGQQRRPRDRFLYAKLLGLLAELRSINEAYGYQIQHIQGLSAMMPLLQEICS

Compound | outcome [1] | AC50 [2] | outcome [3] | outcome [4] | outcome [5] | outcome [6] | outcome [7] | outcome [8] | outcome [9] | outcome [10] | outcome [11] | outcome [12] | outcome [13] | outcome [14] | outcome [15] | outcome [16] | outcome [17] | outcome [2]
CCCCOCCOCCSC#N | inactive | 1.92 µM (active) | inactive | inactive | inactive | inactive | inactive | inactive | inactive | inactive | inactive | inactive | inactive | inactive | inactive | inactive | – | –
FC1(F)C(F)(F)C(F)(F)C2(F)C(F)(C1(F)F)C(F)(F)C(F)(F)C1(F)C(F)(F)C(F)(F)C(F)(F)C(F)(F)C12F (stereo not given) | inactive | 37.5 µM (active) | inactive | inactive | inactive | – | – | inactive | inactive | inactive | inactive | inactive | – | inactive | – | – | inactive | –
NCCCN1CCOCC1 | inactive | – | inactive | – | inactive | inactive | inactive | inactive | inactive | inactive | inactive | inactive | – | – | – | – | inactive | inactive
